# Laboratory results reported in PubChem BioAssay (NCATS).
# Results filed as inconclusive are left out. Where a call stands in place of a potency, no number is given. Some compounds were tested as several samples or in several runs, with calls that do not always agree. The source made the active and inactive calls. Unless noted, the call rests on the fitted dose curve; in most records, active means well fitted curve in the direction sought with a large enough effect in the repeat runs; inconclusive means weak or mixed curves; inactive means no such curve, though single readings can be large; an effect the other way counts as inactive or inconclusive.
# System: not listed separately
# Test: Primary qHTS for small molecule stabilizers of the endoplasmic reticulum resident proteome: Secreted ER Calcium Modulated Protein (SERCaMP) assay (AID 1508630; active means well fitted curve in the direction sought with a large enough effect; an effect the other way counts as inactive or inconclusive)
# Conditions: SH-SY5Y GLuc-SERCaMP (Gaussia luciferase released on ER calcium loss) secretion, thapsigargin, luminescence; series mostly up to 38.4 µM
# In short: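 The SH-SY5Y reporter protocol was run at 3 concentrations up to 38.3 uM (primary) or 11 concentrations (follow-up): 16 h compound, 100 nM thapsigargin for 4 h, then extracellular luciferase luminescence.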
row,SMILES,Potency
1,O=NN(CCCl)C(=O)NCCCl,inactive
2,Cc1ccc2c(c1)C(=O)[C@@]1(O)CCN(c3ccccc3)C1=N2,inactive
3,Cc1c(C)c2c(c(C)c1O)CCC(C)(COc1ccc(CC3SC(=O)NC3=O)cc1)O2 (stereo not drawn),inactive
4,O=C(NOC[C@H](O)CO)c1ccc(F)c(F)c1Nc1ccc(I)cc1F,inactive
5,CC(C)c1onc(-c2c(Cl)cccc2Cl)c1COc1ccc(/C=C/c2cccc(C(=O)O)c2)c(Cl)c1,inactive

# System: not listed separately
# Test: A High-Content qHTS Against Drug Library for the Identification of Small Molecules that Inhibit DYT1 Early Onset Primary Dystonia-Associated Cell Pathology (AID 1645839; calls by dose curve)
# Conditions: HEK293 Flp-In EGFP-delE TorsinA, punctate imaging, 48 h; series mostly up to 46.1 µM
# In short: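 Cells were seeded and left for 24 h, then dosed with compound alongside tetracycline induction of mutant EGFP-TorsinA. They were incubated for 48 h, fixed in 4% paraformaldehyde, permeabilized and imaged for mislocalization (%pathology) and cell count.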
row,SMILES,Potency
1,Cc1ccc(N(CC2=NCCN2)c2cccc(O)c2)cc1,inactive
2,NC(=O)c1cnccn1,inactive
3,CC(C)(C)NCC(O)c1ccc(O)c(CO)c1 (stereo not drawn),inactive
4,O=C(O)COCCN1CCN(C(c2ccccc2)c2ccc(Cl)cc2)CC1 (stereo not drawn),inactive
5,CCn1cc(C(=O)O)c(=O)c2cc(F)c(N3CCNC(C)C3)c(F)c21 (stereo not drawn),inactive
6,Cc1cnc(NC(=O)C2=C(O)c3ccccc3S(=O)(=O)N2C)s1,inactive
7,C[C@]12CCC(=O)C=C1CC[C@@H]1[C@@H]2[C@@H](O)C[C@@]2(C)[C@H]1CC[C@]2(O)C(=O)CO,inactive
8,CCN(CC)CCCC(C)Nc1ccnc2cc(Cl)ccc12 (stereo not drawn),inactive

# Molecular target: Cytochrome P450 2D6 (Homo sapiens) (UniProt P10635)
# Test: Cytochrome P450 family 2 subfamily D member 6 (CYP2D6) small molecule antagonists: luciferase biochemical (cell-free) qHTS assay (AID 1645840); further: nearly all actives have a fitted effect of over 55% in size; further: potency means the concentration at half of the fitted maximal effect
# Conditions: P450-Glo CYP2D6 enzyme, luciferin luminescence, 1 h; series mostly up to 57.4 µM
# In short: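 P450-Glo CYP2D6 system: proluciferin substrate converted by enzyme to luciferin, read by luminescence proportional to activity. Enzyme-substrate mix with compound 10 min at room temperature, then NADPH regeneration 1 h before detection reagent.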
# Chain of Cytochrome P450 2D6 (Homo sapiens) (P10635 whole entry, looked up): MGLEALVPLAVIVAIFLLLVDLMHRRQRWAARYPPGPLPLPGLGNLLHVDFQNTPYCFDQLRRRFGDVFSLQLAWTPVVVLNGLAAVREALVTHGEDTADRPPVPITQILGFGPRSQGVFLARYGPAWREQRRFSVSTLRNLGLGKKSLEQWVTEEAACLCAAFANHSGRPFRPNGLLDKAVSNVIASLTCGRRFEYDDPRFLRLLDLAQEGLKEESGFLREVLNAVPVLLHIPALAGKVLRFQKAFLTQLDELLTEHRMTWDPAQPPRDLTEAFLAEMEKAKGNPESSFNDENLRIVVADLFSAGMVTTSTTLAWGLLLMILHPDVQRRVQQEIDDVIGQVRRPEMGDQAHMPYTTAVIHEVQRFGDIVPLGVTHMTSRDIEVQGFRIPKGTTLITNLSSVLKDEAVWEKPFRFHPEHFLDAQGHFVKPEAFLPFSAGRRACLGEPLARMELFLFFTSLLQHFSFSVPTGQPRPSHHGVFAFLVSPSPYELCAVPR
row,SMILES,Potency
1,Cc1ccc(N(CC2=NCCN2)c2cccc(O)c2)cc1,0.309 µM (active)
2,NC(=O)c1cnccn1,inactive
3,CC(C)(C)NCC(O)c1ccc(O)c(CO)c1 (stereo not drawn),inactive
4,COc1cccc2cc(-c3nc(C4CCC(C(=O)O)CC4)n4ncnc(N)c34)[nH]c12 (stereo not drawn),inactive
5,CS(=O)(=O)c1cccc(CNc2nc(Nc3ccc4c(c3)CCC(=O)N4)ncc2C(F)(F)F)c1,inactive
6,CCn1cc(C(=O)O)c(=O)c2cc(F)c(N3CCNC(C)C3)c(F)c21 (stereo not drawn),inactive
7,Cc1cnc(NC(=O)C2=C(O)c3ccccc3S(=O)(=O)N2C)s1,inactive
8,C/C(=C\C(=O)Nc1ccccc1C(=O)O)c1ccc2ccccc2c1,inactive
9,N=c1nc(N2CCCCC2)cc(N)n1O,7.76 µM (active)
10,C[C@]12CCC(=O)C=C1CC[C@@H]1[C@@H]2[C@@H](O)C[C@@]2(C)[C@H]1CC[C@]2(O)C(=O)CO,inactive
11,Cc1ccc2c(c1)C(=O)[C@@]1(O)CCN(c3ccccc3)C1=N2,inactive

# Molecular target: Cytochrome P450 2C9 (Homo sapiens) (UniProt P11712)
# Test: Cytochrome P450 family 2 subfamily C member 9 (CYP2C9) small molecule antagonists: luciferase biochemical (cell-free) qHTS assay (AID 1645842); further: nearly all actives have a fitted effect of over 55% in size; further: potency means the concentration at half of the fitted maximal effect
# Conditions: P450-Glo CYP2C9 enzyme assay, luciferin luminescence; series mostly up to 57.4 µM
# In short: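 P450-Glo CYP2C9 system: proluciferin substrate with enzyme in mix containing 0.4% BSA, 10 min at room temperature, then NADPH regeneration solution added and incubated 1 h at 37C. Detection reagent stopped reaction; luminescence read after 20 min as RLU.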
# Chain of Cytochrome P450 2C9 (Homo sapiens) (P11712 whole entry, looked up): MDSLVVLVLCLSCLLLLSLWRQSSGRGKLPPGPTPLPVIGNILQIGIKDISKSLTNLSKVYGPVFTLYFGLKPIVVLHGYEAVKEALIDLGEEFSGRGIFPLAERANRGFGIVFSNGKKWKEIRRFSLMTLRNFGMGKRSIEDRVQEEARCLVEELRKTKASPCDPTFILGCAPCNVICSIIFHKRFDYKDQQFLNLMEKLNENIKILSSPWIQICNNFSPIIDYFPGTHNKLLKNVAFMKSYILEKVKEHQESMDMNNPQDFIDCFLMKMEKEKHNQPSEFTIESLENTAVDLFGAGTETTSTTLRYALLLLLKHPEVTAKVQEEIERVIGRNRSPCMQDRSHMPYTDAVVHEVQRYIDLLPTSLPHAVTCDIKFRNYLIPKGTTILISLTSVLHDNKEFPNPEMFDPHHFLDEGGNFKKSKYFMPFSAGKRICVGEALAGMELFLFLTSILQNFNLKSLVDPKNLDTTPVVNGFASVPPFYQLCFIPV
row,SMILES,Potency
1,Cc1ccc(N(CC2=NCCN2)c2cccc(O)c2)cc1,inactive
2,NC(=O)c1cnccn1,inactive
3,COc1cc2c(cc1OC)CN(CCc1ccc(NC(=O)c3cccc4c(=O)c5cccc(OC)c5[nH]c34)cc1)CC2,3.01 µM (active)
4,CC(C)(C)NCC(O)c1ccc(O)c(CO)c1 (stereo not drawn),inactive
5,COc1cccc2cc(-c3nc(C4CCC(C(=O)O)CC4)n4ncnc(N)c34)[nH]c12 (stereo not drawn),inactive
6,CS(=O)(=O)c1cccc(CNc2nc(Nc3ccc4c(c3)CCC(=O)N4)ncc2C(F)(F)F)c1,0.169 µM (active)
7,CC(C)(N)C(=O)N[C@H](COCc1ccccc1)C(=O)N1CCC2(CC1)CN(S(C)(=O)=O)c1ccccc12,inactive
8,COc1ccccc1-c1cccc(-c2c(O)c3cc(C#N)c(Cl)cc3[nH]c2=O)c1,35.5 µM (active)
9,CCn1cc(C(=O)O)c(=O)c2cc(F)c(N3CCNC(C)C3)c(F)c21 (stereo not drawn),inactive
10,COc1ccc(-c2oc3cc(OC)ccc3c2C(=O)c2ccc(C#N)cc2)cc1,7.56 µM (active)
11,C[C@@H]1CN(Cc2ccc(F)cc2)[C@@H](C)CN1C(=O)c1cc2c(C(=O)C(=O)N(C)C)cn(C)c2cc1Cl,7.56 µM (active)
12,Cc1cnc(NC(=O)C2=C(O)c3ccccc3S(=O)(=O)N2C)s1,11 µM (active) and inactive
13,N=c1nc(N2CCCCC2)cc(N)n1O,inactive
14,C[C@]12CCC(=O)C=C1CC[C@@H]1[C@@H]2[C@@H](O)C[C@@]2(C)[C@H]1CC[C@]2(O)C(=O)CO,inactive
15,CCN(CC)CCCC(C)Nc1nc(C)cc(Nc2ccc3nc(C)cc(N)c3c2)n1 (stereo not drawn),inactive
16,Cn1cc(-c2ccc3nnc(C(F)(F)c4ccc5ncccc5c4)n3n2)cn1,3.01 µM (active)
17,COc1cc(Nc2ncc3c(n2)-c2ccc(Cl)cc2C(c2c(F)cccc2OC)=NC3)ccc1C(=O)O,inactive
18,Cc1c(C)c2c(c(C)c1O)CCC(C)(COc1ccc(CC3SC(=O)NC3=O)cc1)O2 (stereo not drawn),6.92 µM (active)
19,O=C(NOC[C@H](O)CO)c1ccc(F)c(F)c1Nc1ccc(I)cc1F,16.9 µM (active)
